# According to PubChem BioAssay (NCATS):
# Results filed as inconclusive are left out. A call without a number means that no potency is given here. Activity calls are given as the source filed them. Unless noted, the call rests on the fitted dose curve; in most records, active means well fitted curve in the direction sought with a large enough effect; inconclusive means small, poorly fitted or top-dose-only effect, or another doubt; inactive means no such curve, though single readings can be large; an effect the other way counts as inactive or inconclusive.
# Experiments:
# [1] = Primary qHTS for small molecule stabilizers of the endoplasmic reticulum resident proteome: Secreted ER Calcium Modulated Protein (SERCaMP) assay (AID 1508630)
# In short: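 GLuc-SERCaMP-expressing SH-SY5Y cells, pretreated 16 h with compound, are challenged with thapsigargin to empty ER calcium stores; after 4 h, coelenterazine is added directly to the medium and luminescence is imaged.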
# [2] = biological target: Glucocorticoid receptor (Homo sapiens) (UniProt P04150); test: GR-GFP Redistribution (AID 450;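 active means compounds whose dose series gives a full or clear partial fitted curve of increased nuclear translocation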; further: potency means the concentration at half of the fitted maximal effect); conditions: U2OS GR-GFP nuclear translocation, laser cytometry, 2 h
# Glucocorticoid receptor (Homo sapiens), sequence (P04150 whole entry, looked up, the tested form may be a part): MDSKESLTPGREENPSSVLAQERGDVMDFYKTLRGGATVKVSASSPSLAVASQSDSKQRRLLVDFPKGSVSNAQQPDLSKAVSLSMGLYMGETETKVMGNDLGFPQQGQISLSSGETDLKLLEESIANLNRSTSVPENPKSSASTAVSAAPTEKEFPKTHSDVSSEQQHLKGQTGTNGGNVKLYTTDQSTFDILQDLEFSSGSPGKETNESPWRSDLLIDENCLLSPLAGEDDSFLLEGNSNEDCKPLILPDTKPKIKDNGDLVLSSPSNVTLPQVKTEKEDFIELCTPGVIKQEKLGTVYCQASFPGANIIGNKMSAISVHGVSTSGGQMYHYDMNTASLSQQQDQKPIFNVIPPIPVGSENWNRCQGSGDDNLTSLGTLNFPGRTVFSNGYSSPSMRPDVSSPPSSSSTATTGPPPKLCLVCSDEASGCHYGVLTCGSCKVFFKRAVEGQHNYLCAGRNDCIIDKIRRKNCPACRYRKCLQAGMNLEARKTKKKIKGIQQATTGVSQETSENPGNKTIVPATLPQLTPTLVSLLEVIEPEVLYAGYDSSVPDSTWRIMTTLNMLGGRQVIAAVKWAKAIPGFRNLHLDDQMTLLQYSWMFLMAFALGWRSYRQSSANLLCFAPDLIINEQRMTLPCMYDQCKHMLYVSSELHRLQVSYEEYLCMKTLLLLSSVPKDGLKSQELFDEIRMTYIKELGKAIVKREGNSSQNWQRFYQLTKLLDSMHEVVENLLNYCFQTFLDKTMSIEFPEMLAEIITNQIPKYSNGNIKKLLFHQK
# [3] = biological target: Glucocorticoid receptor (Homo sapiens) (UniProt P04150); test: GR-EFC Redistribution (AID 451; calls by dose curve; further: potency means the concentration at half of the fitted maximal effect); conditions: CHO-K1 GR-EFC translocation, beta-gal luminescence, 2 h
# In short: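 Translocation of GR-ED fusion to nuclear EA restores b-gal, read by luminescence after 1 h room-temperature detection. Engineered CHO-K1 biosensor cells, 1,000/well, exposed 2 h at 37 C to titrations up to 46 uM final.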
# [4] = biological target: Mitogen-activated protein kinase 10 (Mus musculus) (UniProt Q61831); test: JNK3 AlphaScreen Assay (AID 530; active means well fitted curve in either direction with a large enough effect, not every such curve was filed as active;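 further: kinase came from lysate of stimulated human HepG2 cells; signal reports phosphorylation of biotinylated GST-cJun 1-79 at Ser73 with 10 µM ATP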)
# In short: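 Room-temperature AlphaScreen kinase assay; pre-activated HepG2 lysate as JNK3 source, biotin-GST-cJun(1-79) substrate, 10 uM ATP, compound 15 min preincubation.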
# [5] = qHTS Assay for Lipid Storage Modulators (AID 1519; calls by dose curve); conditions: Drosophila S3 cells, BODIPY lipid droplet/cell ratio, laser cytometry, cells loaded with oleic acid
# In short: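 Cells seeded at 5,000 per well were treated with compounds over a concentration series and loaded with oleic acid (400 uM, as added). Lipid droplet fluorescence (488 nm excitation, 500-530 nm channel) was read by laser-scanning cytometry and normalized to 20 uM Triacsin C.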
# [6] = biological target: Ubiquitin carboxyl-terminal hydrolase 1 (Homo sapiens) (UniProt O94782); test: Inhibitors of USP1/UAF1: Pilot qHTS (AID 504865);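 further: rhodamine fluorescence freed from ubiquitin-rhodamine substrate followed over time; top concentration of the series differs between compounds; nearly all actives have a fitted effect of over 35% in size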
# Ubiquitin carboxyl-terminal hydrolase 1 (Homo sapiens), sequence (O94782 whole entry, looked up): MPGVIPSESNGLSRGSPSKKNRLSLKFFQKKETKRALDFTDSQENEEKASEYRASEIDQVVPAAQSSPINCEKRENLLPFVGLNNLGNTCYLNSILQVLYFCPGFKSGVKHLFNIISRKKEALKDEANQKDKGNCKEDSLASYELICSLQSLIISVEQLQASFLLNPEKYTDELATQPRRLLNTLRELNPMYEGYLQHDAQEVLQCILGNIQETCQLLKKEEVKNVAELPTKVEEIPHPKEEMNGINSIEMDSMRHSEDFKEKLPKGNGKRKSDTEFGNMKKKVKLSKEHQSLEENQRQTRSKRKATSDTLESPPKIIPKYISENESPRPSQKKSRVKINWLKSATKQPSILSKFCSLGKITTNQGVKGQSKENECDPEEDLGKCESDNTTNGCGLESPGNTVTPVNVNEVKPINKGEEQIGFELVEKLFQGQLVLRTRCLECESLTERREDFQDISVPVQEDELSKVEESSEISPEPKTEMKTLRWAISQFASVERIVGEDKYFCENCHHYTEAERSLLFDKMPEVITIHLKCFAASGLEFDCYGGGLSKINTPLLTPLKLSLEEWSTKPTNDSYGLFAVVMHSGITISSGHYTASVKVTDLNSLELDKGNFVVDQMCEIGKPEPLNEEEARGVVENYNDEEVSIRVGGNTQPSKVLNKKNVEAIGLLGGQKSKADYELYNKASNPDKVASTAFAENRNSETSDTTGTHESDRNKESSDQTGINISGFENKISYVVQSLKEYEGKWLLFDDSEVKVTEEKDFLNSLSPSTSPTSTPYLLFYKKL
# In short: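 USP1/UAF1 complex at 1 nM preincubated 15 min at room temperature with compound, then Ub-Rho substrate added at 150 nM final. Fluorescence (480/540 nm) read kinetically in 50 mM HEPES pH 7.8, 0.5 mM EDTA, 1 mM TCEP, 0.1 mg/ml BSA, 0.01% Tween-20.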
# [7] = biological target: DNA dC->dU-editing enzyme APOBEC-3G (Homo sapiens) (UniProt Q9HC16); test: qHTS for inhibitors of Vif-A3G interactions: Validation (AID 588379)
# DNA dC->dU-editing enzyme APOBEC-3G (Homo sapiens), sequence (Q9HC16 whole entry, looked up): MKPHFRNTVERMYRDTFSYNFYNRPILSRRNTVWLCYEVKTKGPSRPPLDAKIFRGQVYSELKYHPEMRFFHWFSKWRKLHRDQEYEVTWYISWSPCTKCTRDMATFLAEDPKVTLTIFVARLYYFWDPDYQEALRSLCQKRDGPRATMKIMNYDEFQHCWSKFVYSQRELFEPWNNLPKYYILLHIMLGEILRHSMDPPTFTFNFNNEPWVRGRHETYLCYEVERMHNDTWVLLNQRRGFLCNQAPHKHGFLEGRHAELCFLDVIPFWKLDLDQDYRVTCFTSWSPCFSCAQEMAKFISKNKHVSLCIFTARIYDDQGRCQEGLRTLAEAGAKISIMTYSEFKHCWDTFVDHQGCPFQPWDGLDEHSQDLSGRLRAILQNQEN
# In short: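 HeLa cells stably expressing Vif and A3G-eYFP, 700 cells/well, incubated overnight at 37 deg C, then exposed to compound overnight at 37 deg C. Inhibition of Vif-mediated degradation read as increased yellow fluorescence (Ex 488/Em 500-530) by laser-scanning cytometry.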
SMILES,Potency [1],Potency [2],Potency [3],outcome [4],"activity change, negative = inhibition ([5]; at 57.5 µM (top of the series))",max response ([5]; measured here: cell count channel max response),max response ([5]; measured here: lipid channel max response),Potency [6],Potency [7]
N#CC(C#N)=NNc1ccc(OC(F)(F)F)cc1,inactive,,,,,,,,
COC(=O)/C=C\C(=O)N[C@@H]1CC[C@@]2(O)[C@H]3Cc4ccc(O)c5c4[C@@]2(CCN3CC2CC2)[C@@H]1O5,inactive,> 46 µM (inactive),> 46 µM (inactive),inactive,-0.127% (inactive),-6.87%,-10.5%,inactive,inactive
